# PubChem BioAssay AID2113 (National Center for Advancing Translational Sciences (NCATS), 2009)
# Inconclusive results are not listed. The source made the active and inactive calls. The call rests on the fitted dose curve; in most records, active means well fitted curve in either direction with a large enough effect; inconclusive means small, poorly fitted or top-dose-only effect; inactive means no such curve, though single readings can be large or run the other way.
# Target: Lysosomal alpha-glucosidase (Homo sapiens) (UniProt P10253)
# Assay: Confirmation of Inhibitors and Activators of Human alpha-Glucosidase From Spleen Homogenate;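 on Potency: fluorescence of 4-methylumbelliferone released from a fluorogenic glucopyranoside substrate at pH 5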; on activity change, both directions: 0% is about no effect
# Conditions: alpha-glucosidase enzyme activity; series mostly up to 60.5 µM; activity change, both directions: at the top concentration
# In short: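 Compounds titrated against spleen-homogenate alpha-glucosidase, pH 5.0, 1 mM 4-MU-glucoside substrate, 37 C for 40 min. Fluorescence after pH 10 stop, normalised to no-enzyme and enzyme controls; Hill-equation AC50.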
# Potency means the concentration at half of the fitted maximal effect.
Structure (SMILES),Potency,"activity change, both directions"
CCCN1CNc2c(c(=O)[nH]c(=S)n2CCc2cc(OC)ccc2OC)C1,20 µM (active),
COC(=O)c1ccc(C(=O)OC)c(NC(=S)N2CCOCC2)c1,,7.39% [at 31.5 µM] (inactive)
c1csc(-c2nc(NCC3CCCO3)c3ccccc3n2)c1 (stereo unspecified),,2.62% [at 31.5 µM] (inactive)
CCCN1CNc2c(c(=O)[nH]c(=S)n2CCc2c(OC)cccc2OC)C1,,7.74% (inactive)
Nc1ccc(S(=O)(=O)N2CCOCC2)cc1,,1.95% (inactive)
CCC(=O)N1CCN(c2ccc(Cl)cc2NC(=O)c2ccc(N3CCCC3)c([N+](=O)[O-])c2)CC1,,-0.875% [at 31.5 µM] (inactive)
COc1ccc(/C=C/c2nnc(NC(C)=O)s2)cc1,,1.39% (inactive)
C[C@@H](NC(=O)c1nc[nH]c1C(=O)N[C@@H](Cc1ccccc1)C(=O)OC(C)(C)C)c1ccccc1,,-2.65% (inactive)
CCCN1CNc2c(c(=O)[nH]c(=S)n2CCc2ccccc2OC)C1,44.7 µM (active),
O=C(CSc1ccccc1)Nc1nnc(/C=C/c2ccccc2)s1,,14% (inactive)
C/C=C1\COC(C(=O)NCCN2CCOCC2)(C(F)(F)F)C=C1C=C1CCCCC1 (stereo unspecified),,-1.87% (inactive)
C[C@H](NC(=O)/C(C#N)=C/c1ccc(O)c(O)c1)c1ccccc1,,3.9% (inactive)
COc1ccc(C#Cc2cnc(Cl)c3cncnc23)cc1OC,,2.33% (inactive)
c1ccc(-c2nc3nc4ccccc4nc3n2CC2CCCO2)cc1 (stereo unspecified),,7.03% [at 31.5 µM] (inactive)
OCCNc1nc(-c2cccs2)nc2ccccc12,,0.945% (inactive)
COC(=O)CSc1cc([N+](=O)[O-])ccc1NC(=O)OC,,6.67% [at 31.5 µM] (inactive)
CC(=O)c1ccc(N2CCN(S(=O)(=O)c3ccc4c(c3)n(C)c(=O)n4C)CC2)cc1,,0.0126% (inactive)
CCc1ccc(-c2nc(-c3cc4ccc(OC(C)=O)cc4oc3=O)sc2C)cc1,,3.56% (inactive)

Structure (SMILES),Potency,"activity change, both directions"
O=c1oc2cc(O)ccc2cc1-c1nc2c(s1)CCc1ccccc1-2,31.6 µM (active),
O=C(COc1ccc2ccccc2c1)N1CCN(C(=O)c2ccco2)CC1,,1.13% [at 31.5 µM] (inactive)
COc1ccc(N2CCN(S(=O)(=O)c3ccc4c(c3)CC(=O)N4)CC2)cc1,18.8 µM [inhibitor] (active),
O=S(=O)(c1ccc(Br)cc1)N1CCOCC1,,1.29% (inactive)
CC(C)NCC(O)COc1cccc2[nH]ccc12 (stereo unspecified),,1.09% (inactive)
COc1ccc(/C=C/c2nnc(NC(=O)CSc3ccccc3)s2)cc1,,2.85% (inactive)
CC1S/C(=N\N=C\c2cccc([N+](=O)[O-])c2)N(C(C)(C)C)C1=O (stereo unspecified),,-1.21% [at 31.5 µM] (inactive)
N#Cc1ccccc1S(=O)(=O)N1CCOCC1,,-1.28% (inactive)
CN(CCO)S(=O)(=O)c1ccc2c(c1)C(=NN)c1cc(S(=O)(=O)N(C)CCO)ccc1-2,,-3.45% (inactive)
NN=C1c2cc(S(=O)(=O)NCCO)ccc2-c2ccc(S(=O)(=O)NCCO)cc21,,0.552% (inactive)
O=S(=O)(c1ccc2c(c1)C(=NNc1ccccc1)c1cc(S(=O)(=O)N3CCOCC3)ccc1-2)N1CCOCC1,,-3.62% (inactive)
Cc1ccc(-n2c3c(c(=O)[nH]c2=S)C(C(F)(F)F)(C(F)(F)F)NC(=O)N3)cc1,,0.812% [at 31.5 µM] (inactive)
N#C/C(=C\c1c(N2CCCCC2)nc2ccccn2c1=O)C(=O)NC1CCS(=O)(=O)C1 (stereo unspecified),14.1 µM (active),
COc1ccc(CCn2c(=S)[nH]c(=O)c3[nH]cnc32)cc1OC,,-2.31% (inactive)
O=C1c2ccccc2NC(c2cccnc2)N1c1ccccc1F (stereo unspecified),,8.66% [at 31.5 µM] (inactive)
O=S(=O)(c1ccccc1Cl)N1CCOCC1,,2.5% (inactive)
COc1ccc(C#Cc2c[nH]c(=O)c3cncnc23)cc1OC,,-4.96% (inactive)
O=C(CCc1cccc(S(=O)(=O)N2CCOCC2)c1)NN=C1c2ccccc2-c2ccccc21,,-5.44% (inactive)
